# Results with a measured potency or affinity are listed apart. Inconclusive results are not listed. The source made the active and inactive calls.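 The calls were made as follows: active = compounds whose fitted half-maximal concentration is at most ten times their top tested dose; inconclusive = flat curve with 30 to 70% inhibition, or poor fit; inactive = the rest.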
# Test: C. albicans growth inhibition with fluconazole, dose response, antifungal resistance reversal project, CaCi-2 strain, Alamar Blue, dry powder, set 2 (AID 488930)
# Details: C. albicans CaCi-2 (fluconazole-resistant clinical isolate) + fluconazole, 48 h; series mostly up to 6 µM
row,SMILES,outcome
1,O=C(c1ccc(Cl)cc1)N1CCNCC1,inactive
2,O=C(c1ccc(Cl)cc1)N1CCN(c2ccnc3ccccc23)CC1,inactive
3,COc1cccc2c(N3CCN(C(=O)c4ccc(Cl)cc4)CC3)cc(C)nc12,inactive
4,O=C(c1ccc(Cl)cc1)N1CCCN(c2ccnc3cc(Cl)ccc23)CC1,inactive
5,O=C(O)Cn1nc(-c2ccccc2)c2ccccc21,inactive
6,Cc1cc(N2CCN(C(=O)c3ccc(Cl)cc3)CC2)c2ccccc2n1,inactive
7,Cc1cc(N2CCN(C(=O)c3ccc(Cl)cc3)CC2)c2ccc(F)cc2n1,inactive
8,O=C(c1ccc(Cl)cc1)N1CCN(c2ncnc3ccccc23)CC1,inactive
9,COc1ccc2c(N3CCN(C(=O)c4ccc(Cl)cc4)CC3)ccnc2c1,inactive
10,N#Cc1ccc(N2CCN(C(=O)c3ccc(Cl)cc3)CC2)nc1,inactive
11,O=C(c1ccc(Cl)cc1)N1CCN(c2ncnc3nc[nH]c23)CC1,inactive
12,O=C(c1ccc(Cl)cc1)N1CCN(c2ccncc2)CC1,inactive
13,O=C(c1ccccc1Cl)N1CCN(c2ccnc3cc(Cl)ccc23)CC1,inactive
14,O=C(c1ccc(Cl)cc1)N1CCN(c2cccnc2)CC1,inactive
15,CCCC(=O)N1CCN(c2ccnc3cc(Cl)ccc23)CC1,inactive
16,COCCC(=O)N1CCN(c2ccnc3cc(Cl)ccc23)CC1,inactive
17,Clc1ccc2c(N3CCNCC3)ccnc2c1,inactive
18,O=C(Nc1ccc(Cl)cc1)N1CCN(c2ccnc3cc(Cl)ccc23)CC1,inactive
19,COc1ccnc(N2CCN(C(=O)c3ccc(Cl)cc3)CC2)c1,inactive

# Reference: PubChem BioAssay AID488930 (Broad Institute, 2010)
